Screening data from PubChem.
MEKK2 mut-MEK5: signal of MEK5 binding to mutant human MEKK2 PB1 domain | percent response, % at 10 µM | AID 1530 | actives 0.35% (n = 290,000) | bead flow cytometry, Alexa488-MEK5 binding to MEKK2 mutant; in the data active means percent response above about 24%, passing the limit was not always enough
MEKK3 PB1 HTS: raises or lowers MEK5 binding to the human MEKK3 PB1 domain | actives 1.4% (n = 290,000) | bead-based flow cytometry, Alexa488-MEK5 binding to MEKK3; actives lie on both sides; 0 = blocked by unlabeled MEK5, 100 = vehicle | AID 1529 | binding response (% of control), % at 10 µM | Q99759;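 active means binding response more than 3 SD above or below the average of its plate-row segment, actives on both sides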;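 further: Alexa488 bead fluorescence after subtracting the streptavidin-only scavenger bead signal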
GRK2 inh: inhibitors of human GRK2 displacing RNA aptamer; inhibition of aptamer binding, % at 10 µM; actives 0.59% (n = 330,000); P25098; bead flow cytometry, FAM-aptamer displacement from GRK2; AID 488847;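 active means inhibition of aptamer binding above 40%, roughly 3 SD of noise, on plates passing a quality check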;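 further: median bead fluorescence of bound FAM aptamer so fluorescent compounds give negative values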
Target sequence (P25098 whole entry, looked up): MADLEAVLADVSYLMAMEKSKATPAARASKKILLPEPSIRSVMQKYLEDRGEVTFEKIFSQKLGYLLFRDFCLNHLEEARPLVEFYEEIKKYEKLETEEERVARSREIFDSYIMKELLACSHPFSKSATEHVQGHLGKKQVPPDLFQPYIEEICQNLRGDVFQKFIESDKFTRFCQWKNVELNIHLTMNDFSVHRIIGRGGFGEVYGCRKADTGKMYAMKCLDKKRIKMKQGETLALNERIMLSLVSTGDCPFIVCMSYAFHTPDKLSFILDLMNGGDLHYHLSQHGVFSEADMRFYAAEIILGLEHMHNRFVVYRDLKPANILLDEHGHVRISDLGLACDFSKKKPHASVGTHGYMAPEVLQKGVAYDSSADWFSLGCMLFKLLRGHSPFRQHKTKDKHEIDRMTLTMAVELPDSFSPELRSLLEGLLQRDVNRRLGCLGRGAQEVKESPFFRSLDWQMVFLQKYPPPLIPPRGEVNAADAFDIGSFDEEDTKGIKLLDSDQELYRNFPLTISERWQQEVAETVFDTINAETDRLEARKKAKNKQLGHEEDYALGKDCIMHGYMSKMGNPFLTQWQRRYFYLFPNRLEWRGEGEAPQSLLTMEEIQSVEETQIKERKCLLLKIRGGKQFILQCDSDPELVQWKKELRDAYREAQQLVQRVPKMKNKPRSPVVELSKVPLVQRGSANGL
MEKK2wt PB1 HTS: raises or lowers MEK5 binding to wildtype human MEKK2 PB1 domain; bead flow cytometry, Alexa488-MEK5 binding to MEKK2 WT; actives lie on both sides; binding response (% of control), % at 10 µM; actives 1.1% (n = 290,000); AID 1531; in the data active means binding response below about 67% or above about 130%
MEKK2wt confirm: raises or lowers MEK5 binding to wildtype human MEKK2, retest. AID 1892. bead flow cytometry, Alexa488-MEK5 binding to MEKK2 WT; actives lie on both sides. binding response (% of control), % at 10 µM. shares compounds with MEKK3 PB1 HTS. actives 2.4% (n = 5,900); in the data active means binding response below about 16% or above about 210%; inactive means in between
MEKK2mut confirm: signal of MEK5 binding to mutant human MEKK2, retest. AID 1893. actives 2% (n = 5,900). bead flow cytometry, Alexa488-MEK5 binding to MEKK2 mutant. percent response, % at 10 µM. shares compounds with MEKK3 PB1 HTS; in the data active means percent response mostly above about 71%, no sharp cut-off; inactive means mostly below about 38%;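 further: higher means compound restores mutant binding toward wildtype level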
MEKK3-MEK5 inh: MEKK3-MEK5 PB1 inhibition, single concentration confirmation; shares compounds with MEKK3 PB1 HTS; AID 1894; bead flow cytometry, Alexa488-MEK5 binding to MEKK3; active compounds read low; actives 1.8% (n = 5,900); binding response (% of control), % at 10 µM;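 active means binding response below 72% of control, or above a set upper limit, though filed actives all read lower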;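 further: 100% = DMSO only wells and 0% = binding blocked by excess unlabeled MEK5; lower values mean stronger disruption of MEK5 binding to MEKK3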
Active calls of the source: *; · = not tested or not shown; [ ] = another dose, or the depositor's remark. Sampled rows, rich in hits. Any-hit rate of the full collection: about 2.5%.

SMILES | MEKK2 mut-MEK5 | MEKK3 PB1 HTS | GRK2 inh | MEKK2wt PB1 HTS | MEKK2wt confirm | MEKK2mut confirm | MEKK3-MEK5 inh
COc1ccc(Cn2c(=O)sc3ccccc32)cc1 | -1.0 | 100.0 | 3.0 | 97.0 | · | · | ·
CCC(C)NC(=O)Cc1cn(C)c2ccccc12 (stereo not drawn) | -14.0 | 3.0*[inhibitor] | 27.0 | 3.0*[inhibitor] | 102.0 | -12.0 | 96.0
C(=C\c1ccc2ccccc2n1)/c1ccccc1 | -12.0 | 40.0*[inhibitor] | 6.0 | 34.0*[inhibitor] | 100.0 | -3.0 | 94.0
O=C(Cc1ccc([N+](=O)[O-])cc1)NCc1ccccc1Cl | 1.0 | 146.0* | 0.0 | 108.0 | 98.0 | -4.0 | 102.0
CN(Cc1cccs1)C(=O)C1CC(=O)N(Cc2ccccc2)C1 (stereo not drawn) | · | · | 0.0 | · | · | · | ·
CC1(C)C(=O)C2(CCCCC2)C(=O)OC1c1ccc(O)cc1 (stereo not drawn) | -8.0 | 93.0 | 0.0 | 93.0 | · | · | ·
CCc1nnc(NC(=O)CS(=O)(=O)Cc2ccccc2)s1 | 0.0 | 97.0 | 1.0 | 101.0 | · | · | ·
Cc1ccc(-n2c([S-])c(C(=O)Nc3ccc(OC(F)F)cc3)[n+]3ccc(C(=O)NCCO)cc23)cc1C | -10.0 | 86.0 | 0.0 | 63.0*[inhibitor] | 84.0 | -9.0 | 99.0
O=C(Nc1ccc(Br)cc1)C1CCN(C(=O)c2ccc(F)cc2)CC1 | 2.0 | 150.0* | 0.0 | 105.0 | 98.0 | -11.0 | 96.0
COc1ccc(C2=NO[C@@H]3[C@@H]4C[C@@H]([C@H]5C(=O)N(C)C(=O)[C@@H]45)[C@H]23)cc1 | 2.0 | 153.0* | 1.0 | 107.0 | 101.0 | -1.0 | 100.0
CCOC(=O)c1cccc(C(=O)Nc2nc3ccc(OC)cc3s2)n1 | -10.0 | 81.0 | 0.0 | 73.0 | · | · | ·
COc1ccc2c(c1)c(/C=N/Nc1nc3ccccc3[nH]1)c(C)n2C | 51.0* | 103.0 | 0.0 | 164.0* | 165.0 | 41.0 | 107.0
CCOc1ccc(NC(=O)CN(C)c2ccc(S(=O)(=O)N3CCOCC3)cn2)cc1OCC | -9.0 | 79.0 | 3.0 | 88.0 | · | · | ·
COC(=O)c1cc(C(=O)NCc2ccccc2)c(=O)[nH]c1C | -19.0 | 3.0*[inhibitor] | 0.0 | 3.0*[inhibitor] | 100.0 | -2.0 | 102.0
Cc1cc(C)c[n+](-c2[nH]c(=O)sc2/C=N/NC([S-])=Nc2ccccc2)c1 | 1.0 | 136.0* | 0.0 | 109.0 | 98.0 | -6.0 | 97.0
COc1ccccc1Nc1nc(NCCCN(C)C)nc(N)c1[N+](=O)[O-] | 47.0 | 111.0 | 0.0 | 145.0* | 144.0 | 29.0 | 103.0
COc1cc2c(cc1NC(=S)NC(=O)c1c(OC)cccc1OC)oc1ccccc12 | 0.0 | 129.0* | 3.0 | 102.0 | 85.0 | -11.0 | 96.0
CC(Sc1nnnn1-c1ccc(O)cc1)C(=O)NNC(=O)c1ccc(F)cc1 (stereo not drawn) | · | · | 3.0 | · | · | · | ·
COc1ccc(/C=C2\Sc3ccc(C(=O)NCCCN4CCCC4)cc3N(C)C2=O)cc1OC | 35.0* | 107.0 | 0.0 | 202.0* | · | · | ·
CCN(CC)C(=O)c1cc(C(C)(C)C)c(O)c(C(C)(C)C)c1 | 0.0 | 128.0* | 1.0 | 105.0 | 108.0 | 8.0 | 105.0
COc1ccc2c(c1)C(=O)N(c1ccc(C)cc1C)C(=O)C2(C)C | -1.0 | 97.0 | 3.0 | 92.0 | · | · | ·
CCN(CC)S(=O)(=O)c1ccc(-c2cc(C(=O)OC)sc2C(F)(F)F)cc1 | 23.0 | 130.0* | 0.0 | 126.0 | 106.0 | 2.0 | 100.0
Cc1cnc(C(=O)OCC(=O)c2ccc(Cl)cc2)cn1 | 4.0 | 95.0 | 2.0 | 102.0 | · | · | ·
Nc1c(C(=O)Nc2ccc(F)cc2)sc(=S)n1-c1ccccc1F | -14.0 | 84.0 | 1.0 | 83.0 | · | · | ·
CCOC(=O)N1CCN(c2nc3ccc(C(=O)c4ccccc4)cc3n3cnnc23)CC1 | 2.0 | 101.0 | 1.0 | 99.0 | · | · | ·
SMILES | MEKK2 mut-MEK5 | MEKK3 PB1 HTS | GRK2 inh | MEKK2wt PB1 HTS | MEKK2wt confirm | MEKK2mut confirm | MEKK3-MEK5 inh
CCOC(=O)CNC(=O)c1cccnc1Oc1ccc(Cl)cc1 | 2.0 | 102.0 | 0.0 | 104.0 | · | · | ·
COC(=O)c1sc2nc(C)c([N+](=O)[O-])c(C)c2c1N | 7.0 | 91.0 | 3.0 | 97.0 | · | · | ·
Fc1ccccc1-c1nc(NCc2ccco2)c2ccccc2n1 | -3.0 | 93.0 | 4.0 | 99.0 | · | · | ·
CC12CS(=O)(=O)CC1SC(=S)N2Cc1ccccc1 (stereo not drawn) | 4.0 | 103.0 | 0.0 | 101.0 | · | · | ·
COc1ccc(CNCC(O)(c2ccc(F)cc2)c2ccc(F)cc2)cc1OC | 5.0 | 103.0 | 0.0 | 108.0 | · | · | ·
CCC(c1nnnn1CCOC)N1CCN(Cc2ccccc2OC)CC1 (stereo not drawn) | 25.0* | 117.0 | 0.0 | 110.0 | 111.0 | 5.0 | 104.0
CC1=CC(C)(C)N2C(=O)C3(N=C(N)NC(Nc4ccccc4)=N3)c3cc(C)cc1c32 (stereo not drawn) | 33.0* | 121.0 | 0.0 | 154.0* | 137.0 | 14.0 | 102.0
CCc1ccc(NC(=S)NC2CC3CCCC(C2)N3Cc2ccccc2)cc1 (stereo not drawn) | 22.0 | 104.0 | 0.0 | 132.0 | · | · | ·
O=C(CCNS(=O)(=O)c1ccc(Br)cc1)NC1CCCCC1 | 0.0 | 104.0 | 0.0 | 91.0 | · | · | ·
Cc1ccnc(NC(=O)C2(c3cccs3)CCOCC2)c1 | 0.0 | 145.0* | 0.0 | 107.0 | 1.0*[inhibitor] | -29.0 | 2.0*
COc1ccccc1CNc1nc(-c2cc(C)n(C)c2C)cs1 | -4.0 | 78.0 | · | -7.0*[inhibitor] | 105.0 | 6.0 | 96.0
O=c1c(-c2c(O)cc(O)c3c2O[C@H](c2ccc(O)cc2)CC3)c(-c2ccc(O)cc2)oc2cc(O)cc(O)c12 | · | · | 7.0 | · | · | · | ·
CCO/C=C1\SC(=S)N(c2ccc(Cl)cc2)C1=O | 1.0 | 108.0 | 0.0 | 104.0 | · | · | ·
COc1ccccc1NC(=O)N1CCCC1C(=O)Nc1nnc(C(C)C)s1 (stereo not drawn) | -14.0 | 3.0*[inhibitor] | 1.0 | 3.0*[inhibitor] | 108.0 | 10.0 | 106.0
CCN(CC(=O)Nc1ccccc1-c1ccccc1)Cc1nc2ccccc2c(=O)[nH]1 | -3.0 | 64.0*[inhibitor] | 3.0 | 72.0 | 98.0 | -3.0 | 97.0
CN1C(=O)[C@@H]2[C@@H]3C[C@@H]([C@H]4ON=C(c5ccc(Cl)cc5)[C@@H]34)[C@@H]2C1=O | -1.0 | 102.0 | 0.0 | 101.0 | · | · | ·
Cc1ccc(C#N)c(SCc2ccccc2F)n1 | -14.0 | 49.0*[inhibitor] | 1.0 | 59.0 | 104.0 | 0.0 | 102.0
CC(=O)Nc1ccc(S(=O)(=O)N2CCN(c3cc(C)nc4ccccc34)CC2)cc1 | 6.0 | 103.0 | 1.0 | 111.0 | · | · | ·
COC(=O)CCC(=O)OC1(C)C(=O)C2=CN(Cc3ccc4c(c3)OCO4)C(c3ccc(OC)cc3)=CC2=C(Br)C1=O (stereo not drawn) | 53.0* | 83.0 | 11.0 | · | 102.0 | 0.0 | 104.0
